ELG1 repair inh: ELG1-dependent DNA repair inhibition | AID 504467 | hit rate 2.3% among 330,000 | Potency, µM (top dose mostly 46.1 µM), inactives show top-dose activity change, negative = inhibition, actives largely listed as inhibitors | HEK293T ELG1-luciferase reporter, luminescence, 16 h; DNA damage induced by 5-fluorouridine; note: potency is the fitted concentration of half-maximal effect; nearly all actives have a fitted effect of over 55% in size
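In this reporter screen, reduction of luminescence relative to DMSO vehicle indicated activity. Compounds and 5-fluorouridine were added together to 2,000 cells per well, incubated for 16 hr at 37 °C, then developed with ONE-Glo.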
Coupling enz: coupling enzyme interference in Giardia aldolase counter-screen. coupling enzyme system counterscreen, AmpLite Red fluorescence. activity change, negative = inhibition, % at 58.2 µM, hits read low. hit rate 0.67% among 290,000; in the data active = activity change below about -30%
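First, compound is pin-transferred into glyceraldehyde-3-phosphate coupling-enzyme reagent at 57.5 uM final and held 10 min at RT. Next, substrate, coupling system and AmpLite Red are added. After 20 min RT, fluorescence (525/598 nm) is read.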
Giardia kill: kills Giardia lamblia. Giardia lamblia trophozoite viability. hit rate 0.15% among 340,000. activity change, % at 7.66 µM, hits read low. AID 540267; in the data active = activity change below about -80%; inconclusive = between about -30% and that limit;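 note: parasites exposed to compound for two days anaerobically before the ATP read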
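Giardia lamblia trophozoites (100 cells/well) were incubated with compounds for 48 h at 37 deg C under anaerobic conditions. Viability was read as ATP content by one-step luminescence after 15-30 min at room temperature.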
Sfp PPTase inh: Sfp phosphopantetheinyl transferase inhibition. Q9F4F7. Biochemical Sfp PPTase activity, qHTS. Potency, µM, for the others: largest response in the series, negative = inhibition, hits mostly inhibitors. hit rate 3.5% among 310,000;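 note: the enzyme is Sfp with the accession as filed and its product quenches rhodamine fluorescence; potency is the fitted concentration of half-maximal effect; 0% = enzyme reaction without inhibitor and -100% = no enzyme wells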
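With Hepes-Na pH 7.6 buffer containing 10 mM MgCl2, Sfp (15 nM) modified BHQ-2-YbbR (12.5 uM) using rhodamine-CoA (5 uM). Two reads 30 minutes apart at 525/598 nm yielded each well's rate.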
Starred values were filed as active, the others as inactive; ? = inconclusive; nt = no result given; ! = a repeat was not active. Rows were chosen to be rich in hits. Some 5.5% of all compounds tested hit in one or more screens of this group. Unless noted, calls come from the whole dose curve; as a rule, active = well fitted curve in the direction sought with a large enough effect; inconclusive = small, poorly fitted or top-dose-only effect, or another doubt; inactive = no such curve, though single readings can be large; an effect the other way counts as inactive or inconclusive. Unless noted, % is set by controls: 0 for no effect and ±100 for the full control effect.

SMILES	ELG1 repair inh	Coupling enz	Giardia kill	Sfp PPTase inh
COc1ccc(C2=NN(C(=O)c3ccc(Cl)c([N+](=O)[O-])c3)C(c3ccccc3)C2)cc1 (configuration not stated)	?	-4	-13	-21%
c1ccc(-n2cnc3cc(NCc4ccncc4)ccc32)cc1	?	-42*	2	-26%
CCOC(=O)c1c(NC(=O)CCN2CCOCC2)sc(C)c1-c1ccccc1	21µM*	2	1	-12%
CCOC(=O)C(C)/C(C)=N/NC(N)=S (configuration not stated)	1%	-2	-1	40µM*
COc1cc(O)c(C(C)=O)c(CC(=O)O)c1	11%	-21	-23	89µM*
CCC(=O)Nc1nnc(SCC(=O)c2ccc3c(c2)Cc2ccccc2-3)s1	34%	1	6	56µM*
CCCCCCC(=O)N(O)C1CC(=O)N(c2ccc(F)cc2)C1=O (configuration not stated)	?	6	-18	20µM*
COc1ccccc1NC(=S)NC(=O)c1ccc(-c2ccc(Cl)cc2)o1	15%	-3	12	18µM*
COc1cc2cc(CN(Cc3nnnn3Cc3ccccc3)CC3CCCO3)c(=O)[nH]c2cc1OC (configuration not stated)	?	-4	20	56µM*
O=[N+]([O-])c1ccccc1-c1ccc(C(=S)N2CCN(c3ccccc3)CC2)o1	0%	-11	6	18µM*
O=C(N/N=C/c1ccc(Cl)cc1Cl)c1ccc2nc[nH]c2c1	?	nt	0	-18%
CC(C)C[C@@H](NC(=O)[C@H](Cc1ccccc1)NC(=O)c1cnccn1)B(O)O	nt	nt	nt	7%
Cc1ccc(CNc2ccc(N3CCOCC3)cc2)cc1	?	-1	-3	-21%
O=C(O)c1cccc(Oc2ccc(C(=O)O)c([N+](=O)[O-])c2)c1	nt	nt	-7	nt
O=C1OC(c2cccs2)=N/C1=C\c1ccc(-c2cccc(Cl)c2)o1	1%	0	-10	79µM*
CC(=O)Nc1ccc(SCC(=O)c2ccc(Br)s2)cc1	?	5	6	50µM*
O=S(=O)(O)c1ccc2c(c1)C(C(Cl)(Cl)Cl)OC(C(Cl)(Cl)Cl)O2 (configuration not stated)	nt	nt	-22	nt
Cc1ccc(NC(=O)COC(=O)c2c[nH]c3ccccc23)cc1C	22%	nt	-10	nt
COc1ccc(CN2CCc3ccccc3C2)cc1Br	16%	-3	-10	79µM*
CSc1ccc(C(=S)N2CCN(C(c3ccccc3)c3ccccc3)CC2)cc1	10%	0	-2	35µM*
Cc1ccc(NC(=O)CSc2n[nH]c(-c3ccncc3)n2)c(C)c1	4%	-5	-1	8%
CCN(CC)C(=O)c1[nH]cnc1C(=O)N[C@@H](Cc1ccccc1)C(=O)OC(C)(C)C	0%	1	7	11%
Nc1n[nH]c(=S)n1/N=C1/C(=O)Nc2ccccc21	-19%	-6	0	11µM*
Cc1cccc(N(CC(=O)NCC2CCCO2)C(=O)CCC(=O)Nc2nccs2)c1 (configuration not stated)	3%	10	3	10%
COc1ccc(C(C)=O)cc1CC(=O)Nc1ccccc1-c1ccccc1	12µM*	2	-16	15%
SMILES	ELG1 repair inh	Coupling enz	Giardia kill	Sfp PPTase inh
CCN(CC)c1ccc(/C=C(/C#N)c2nc3ccc(C)cc3[nH]2)c(OC(C)C)c1	?	-1	8	-3%
CC(C)Oc1ccc(-c2cc(C(=O)NCCN3CCOCC3)c3ccccc3n2)cc1	?	nt	1	79µM*
Cc1ccc([C@@H]2[C@@H]3C(=O)N(C)C(=O)[C@@H]3[C@]3(C)C(=O)N(Cc4ccccc4)CC(=O)N23)o1	14%	0	-19	-11%
CN(C)CCCN1c2ccccc2Sc2ccccc21	0%	-2	-19	-16%
CC(=O)c1cccc(OCc2cc(C(=O)N3C[C@@H](C)O[C@@H](C)C3)no2)c1	?	-1	17	3%
CC(C)(S)[C@@H](N)C(=O)O	4%	-1	24	50µM*
Cc1nc2cc3nc(C(F)(F)F)[nH]c3cc2[nH]1	15%	-36*	3	13%
N#CCCn1c(=O)c(-c2cccs2)nc2cnc(Oc3ccccc3)nc21	nt	-2	nt	4%
Cc1ccc(S(=O)(=O)Nc2ccc3ncccc3c2[N+](=O)[O-])cc1	nt	nt	-22	nt
Oc1ccc(/C=N/n2c(-c3ccco3)csc2=Nc2cccnc2)c(O)c1	?	-2	2	45µM*
CCCc1c(C(=O)NNc2ccc(C)cc2)cnn1-c1ccccc1	7.3µM*	-2	-2	11%
CC(=O)OC1CC2C(C)(C)C(O)CCC2(C)C2CC[C@]3(C)C(=CC(=O)OC3c3ccoc3)C12C (some centres not stated)	nt	3	nt	-5%
CN(C)/N=C/C=C1\CC/C(=C\c2ccc(F)c(F)c2)C1=O	nt	nt	7	nt
C/C=C/C1Oc2ccc(OC)cc2N2C(=O)C(C)C(OCOC)C12 (configuration not stated)	nt	0	nt	5%
COc1cc(/C=N/NC(=O)C(=O)/C=C2\NC3(CCCC3)Cc3ccccc32)ccc1O	23µM*	0	-9	12%
CCOC(=O)N/N=C\C=C\c1ccco1	?	-6	7	45µM*
COC/C=C/C1=CC2=CC(=O)C(C)(OC(=O)c3cnc4ccccc4n3)C(=O)C2=CN1c1ccc(CO)cc1 (configuration not stated)	-1%	-9	nt	56µM*!
CN1CC(=O)N(CC(=O)Nc2ccc(N(C)C)cc2)c2ccccc2C1=O	nt	-42*	6	?
COc1cc(-c2cc(C(=O)Nc3ccncc3)c3ccccc3n2)cc(OC)c1OC	6.5µM*	nt	21	nt
Cc1cccc(CSc2nc3c(c(-c4cccs4)c2C#N)CN(C)CC3)c1	-22%	-7	-11	-26%
Cc1nn(-c2ccccc2)c(NC(=O)NS(=O)(=O)c2ccc(Cl)cc2)c1C#N	nt	4	nt	8%
O=S(=O)(Nc1ccc(Br)cc1)c1cccc(NS(=O)(=O)c2cccs2)c1	nt	nt	4	nt
Cc1oc(-c2ccccc2)cc1C(=O)Nc1ccc2ccccc2c1	25%	nt	8	89µM*
COc1ccc(-c2nnc3ccc(SCC(=O)Nc4nccs4)nn23)cc1OC	?	2	3	15%
CC1=CC(=O)O[C@@H]1[C@@]1(C)C[C@H]2OC(=O)C[C@H]3[C@@H](C)C(=O)C(O)=C1[C@@]23CO	18µM*	nt	-2	nt
COc1cccc(N=Cc2ccc(O)cc2O)c1	?	-8	-5	4%
COC1CCC2(C)C(=CCC3C4CC(O)CC4(C)CCC32)C1 (configuration not stated)	nt	nt	-17	nt
CCN(CC)C(=O)CSC1=C(C#N)C(c2ccco2)C(C(=O)OCCOC)=C(C)N1 (configuration not stated)	?	-7	1	56µM*
COC(=O)[C@@]1(Cc2ccc(OC)cc2)[C@@H]2C(=CC(=O)[C@H]2CC(=O)C(=O)N(C)C)CN1C(=O)c1ccccc1	9.2µM*	-1	-6	-1%
O=C(Nc1cccnc1Cl)C1CCCN(c2ncnc3c2nc2n3CCCCC2)C1 (configuration not stated)	15µM*	nt	5	2%
